Compound activity from PubChem.
Only some compounds are listed: those with a hit (about 3.8% of all), similar ones and a draw of the others.
FGF22 binding = binders of human FGF22 protein, primary screen, FGF22 synaptogenesis inhibitor project, biophysical, thermal shift, single point; Fibroblast growth factor 22 (Homo sapiens), Q9HCT0; recombinant FGF22 thermal shift, SYPRO orange fluorescence; percent of sucrose octasulfate shift, DMSO zero; activity (Tm shift, normalised), % at 9.99 µM; 1.5% of 340,000 active; AID 651658, 2012;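 active = mean Tm shift, scaled 0 neutral to 100 positive control, at about 1.3% or above, every replicate too, limit read from the data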
KLK7 zymogen act = proKLK7 zymogen activators, primary screen, biochemical, fluorescence intensity. Kallikrein-7 (Homo sapiens), P49862. purified proKLK7, EDANS-DABCYL substrate fluorescence; 100% is mature enzyme control, 0% vehicle. activation, % at 7 µM. 0.9% of 370,000 active;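 active = activation above the mean of all tested compounds plus 3 SD, computed per campaign excluding outliers beyond control limits, cut at about 13% in these data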
ADAM17 inh = ADAM17 inhibitors, primary screen, biochemical, QFRET; Disintegrin and metalloproteinase domain-containing protein 17 (Homo sapiens), P78536; recombinant ADAM17, EDANS/DABCYL FRET peptide cleavage; inhibition, % at 6.95 µM; 0.83% of 370,000 active; AID 720648, 2013;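 active = inhibition above the mean of compounds lying between control limits plus 3 SD, set per campaign, cut at about 8.5% in these data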;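 also: 0% = DMSO-only wells as the low control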
Ecoli rRNA inh = reduced GFP signal of wild-type E. coli, primary screen, bacterial rRNA inhibitor project, GFP/RFP fluorescence, OD600, single point. E. coli WT GFP vs humanized-ribosome RFP mutants, 24 h; active compounds read low; DMSO median 0, no signal -100. GFP signal change (wild-type ribosome), % (test concentration not listed). 1.6% of 350,000 active. AID 720706, 2013;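 active = significant combined selectivity score with lowered wild-type GFP, culture density cut under 30%, mutant RFP and density less affected; inactive = any of these conditions unmet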
ADAM10 inh = human ADAM10 inhibitors, primary screen, biochemical, QFRET, HTS | 0.62% of 370,000 active | recombinant ADAM10, EDANS/DABCYL FRET peptide cleavage, 3 h | AID 720582, 2013 | Disintegrin and metalloproteinase domain-containing protein 10 (Homo sapiens), O14672 | inhibition, % at 7 µM;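 active = inhibition above a per-campaign cutoff equal to the mean of compounds falling between control-based bounds plus 3 SD, cut at about 20% in these data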;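 also: 0% = DMSO wells while the 100% control is not disclosed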
Target sequence (O14672 214-748 limits assumed): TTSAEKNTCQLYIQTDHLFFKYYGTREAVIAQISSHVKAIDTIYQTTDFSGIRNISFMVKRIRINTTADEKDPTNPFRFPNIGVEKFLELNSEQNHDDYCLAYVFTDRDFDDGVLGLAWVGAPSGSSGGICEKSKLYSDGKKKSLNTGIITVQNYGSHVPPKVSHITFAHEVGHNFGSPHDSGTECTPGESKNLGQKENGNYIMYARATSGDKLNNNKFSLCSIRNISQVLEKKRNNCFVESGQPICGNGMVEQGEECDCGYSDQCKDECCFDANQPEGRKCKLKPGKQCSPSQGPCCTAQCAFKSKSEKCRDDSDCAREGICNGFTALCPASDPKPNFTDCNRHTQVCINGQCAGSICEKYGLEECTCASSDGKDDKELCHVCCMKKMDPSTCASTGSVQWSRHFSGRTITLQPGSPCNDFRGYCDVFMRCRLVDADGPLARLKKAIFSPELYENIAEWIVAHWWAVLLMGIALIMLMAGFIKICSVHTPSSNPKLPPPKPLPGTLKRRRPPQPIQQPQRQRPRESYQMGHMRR
ADAM10 confirm = human ADAM10 inhibitors, confirmation, biochemical, QFRET, triplicate. 1% of 2,100 active. AID 743208, 2013. ADAM10 QFRET peptide cleavage, EDANS fluorescence. inhibition, % at 6.95 µM. shares compounds with ADAM10 inh;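 active = inhibition above about 20% chosen separately for each screening run, limit read from the data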;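 also: 0% = DMSO wells and 100% = marimastat wells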
ADAM17 ctr = ADAM17 inhibitors, counter-screen for ADAM10 exosite inhibitor project, biochemical, QFRET, high throughput. shares compounds with ADAM10 inh. ADAM17 QFRET peptide cleavage, EDANS fluorescence. inhibition, % at 6.95 µM. 0.5% of 2,100 active. AID 743214, 2013;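 active = mean triplicate inhibition above the solvent-only control wells' mean plus 3 SD, cut at about 12% in these data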;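 also: 0% = DMSO wells and 100% = marimastat wells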
* hit, by the source's call; / = no result shown.

SMILES	FGF22 binding	KLK7 zymogen act	ADAM17 inh	Ecoli rRNA inh	ADAM10 inh	ADAM10 confirm	ADAM17 ctr
CCn1cc(CN2CCc3c([nH]c4ccccc34)C2c2cccc(O)c2)c(C)n1 (stereo unspecified)	-0.2	6.9	-13.7	-4.3	-52.3	/	/
COc1ccccc1S(=O)(=O)N[C@H]1CC[C@H](CCNC(=O)C2CCC2)O[C@@H]1CO	-0.2	/	/	-0.8	/	/	/
COc1cc(-c2nc3c4ccccc4nc(=S)n3[nH]2)cc(OC)c1OC	-0.1	-0.3	1.9	1.5	3.0	/	/
COC(=O)C1=C(C)NC(C)=C(C(=O)OCC2CCCO2)C1c1ccc(Cl)c([N+](=O)[O-])c1 (stereo unspecified)	-0.4	-0.1	3.7	-5.1	25.8*	1.9	0.6
O=C(CCc1ccc(S(=O)(=O)NC2CCCCC2)cc1)N(Cc1ccccc1)Cc1ccccc1	/	-0.3	6.5	/	21.1*	7.3	2.1
CCCCNC(=S)N/N=C/c1cc(C)ccc1C	/	0.2	5.9	/	19.8*	1.1	0.8
O=C(C[C@@H]1CC[C@@H](NS(=O)(=O)c2ccc(F)cc2)[C@@H](CO)O1)NC1CCCCC1	0.0	/	/	-0.4	/	/	/
CCOc1cc(C)c(-c2onc(C(F)(F)F)c2-c2csc(C)n2)c(O)c1	0.4	0.3	5.8	-48.2	21.5*	2.7	0.6
COc1ccc(CNC(=O)[C@H](C)NC(=O)C2CCN(C(=O)[C@@H](N)CCSC)CC2)cc1	-0.2	-0.6	-0.5	/	-7.3	/	/
COc1cccc(COC(=O)C2CCN(S(=O)(=O)c3ccc(C)cc3C)CC2)c1OC	0.1	0.5	3.7	-0.3	23.6*	3.9	1.7
Cc1ccc(C2C(/C=C3/SC(=S)NC3=O)=C(c3cccs3)Oc3ccccc32)cc1 (stereo unspecified)	0.2	-0.2	5.1	0.5	20.0*	14.3	1.8
O=C(C[C@H]1CC[C@@H](NC(=O)Nc2ccc3c(c2)OCO3)[C@@H](CO)O1)NCc1ccc(Cl)cc1	0.2	/	/	-7.0	/	/	/
C[C@@H]1CN([C@H](C)CO)C(=O)c2cc(NC(=O)c3ccccc3)ccc2O[C@@H](C)CCCCO[C@@H]1CN(C)C(=O)CCC(F)(F)F	0.1	/	/	-1.7	/	/	/
COc1cc(OC)c(C2CC(=O)N3CN(c4ccccc4)CSC3=C2C#N)cc1OC (stereo unspecified)	/	-0.6	-0.5	/	24.4*	2.1	0.7
Cc1sc2nc(CSc3ccccc3)nc(N3CCC(C(N)=O)CC3)c2c1C	41.9	-0.3	7.2	-52.1	20.1*	2.6	0.5
COc1ccc2oc(C)c(C(=O)c3ccc(C)cc3)c2c1	0.2	-0.1	1.9	-18.2	2.8	/	/
Cc1ccc(Cl)cc1N1CCN(C(=O)c2ccc(CS(=O)Cc3ccc(Cl)cc3)o2)CC1 (stereo unspecified)	-0.3	0.0	3.3	-12.3	23.1*	3.1	1.8
CC(=O)c1ccc(NC(=O)C(C)N(C)CC(=O)Nc2ccc(N3CCOCC3)cc2)cc1 (stereo unspecified)	-0.1	0.1	-2.5	-7.6	-5.8	/	/
CC(O)(c1cccc(F)c1)c1nc(/C=C/c2ccccc2)cs1 (stereo unspecified)	-0.2	-0.3	6.0	-52.8	22.1*	10.5	3.1
Cc1ccc(NC(=O)CN2CCN(c3nc(-c4ccccc4)cs3)CC2)cc1C	/	0.7	7.3	/	22.1*	7.2	2.4
C/C(=N\Nc1nc2ccccc2s1)c1cccs1	-0.5	0.8	6.8	-36.1	24.9*	8.0	3.3
O=[N+]([O-])c1cccc(C2NCC(c3ccccc3Cl)c3c2[nH]c2ccccc32)c1 (stereo unspecified)	41.4	0.3	5.4	-29.9	21.3*	5.5	3.0
CC(=O)Oc1ccc2ccccc2c1C(NC(=O)Cc1ccccc1)c1ccc(Cl)cc1 (stereo unspecified)	/	-0.1	8.6	/	22.1*	6.8	1.9
Cc1c(OCC(N)=O)ccc2c(-c3ccccc3)cc(=O)oc12	-0.1	0.6	-3.2	1.5	-5.4	/	/
CCOC(=O)[C@]12CCC=C1N(Cc1ccc(Cl)cc1Cl)C(=O)[C@H](CC(=O)NCc1ccc(OC)c(OC)c1)C2	-0.5	0.2	5.5	0.3	20.2*	3.8	1.1
O=C(O)C(Cc1ccccc1)n1cccc1 (stereo unspecified)	/	0.3	-3.8	/	2.9	/	/
CCOC(=O)Nc1sc(C)nc1-c1ccccc1	0.2	-0.1	-3.2	11.5	0.0	/	/
CC(=O)N(C)C[C@H]1Oc2ccc(N(C)C)cc2C(=O)N(C)C[C@H]1C	/	/	/	0.1	/	/	/
